ClpP mod: qHTS Assay for Activators of ClpP; ATP-dependent Clp protease proteolytic subunit (Bacillus subtilis (strain 168)), P80244; purified B. subtilis ClpP, FRET peptide cleavage, 20 min; Potency, µM (highest dose often 57.5 µM), for the others: top-dose activity change, negative = active; hit rate 1.9% among 340,000; AID 651965, 2013; active means well fitted falling curve with a large enough effect; inconclusive means small, poorly fitted or top-dose-only effect; inactive means no such curve, though single readings can be large or run the other way; further: the source files actives as falling curves though it sought activators and does not explain the sign; nearly all actives have a fitted effect of over 65% in size
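FRET quenching reversal measured ClpP activation: 10 microg/mL B. subtilis ClpP at pH 8 with the FRET-FV decapeptide, read at 430 nm after 320 nm excitation. The 20-min minus 0-min signal was scaled between DMSO/no-enzyme wells and ADEP (5.8 microM final).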
DT40 TDP1 no CPT: qHTS for Inhibitors of human tyrosyl-DNA phosphodiesterase 1 (TDP1): qHTS in cells in absence of CPT. Potency, µM (top dose mostly 46.2 µM), inactives show top-dose activity change, negative = growth inhibition, most hits filed as inhibitors. DT40 Tdp1-/- hTDP1 cells, no CPT, ATP luminescence, 48 h. AID 686978, 2013. hit rate 15% among 420,000; further: on the % scale 0 is the no-effect control and ±100 the full control effect; nearly all actives have a fitted effect of over 55% in size
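No-CPT arm: Tdp1-/-;hTDP1 DT40 cells (400/well) plus compounds, incubated ≥48 hr at 37 °C. Readout CellTiter-Glo luminescence.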
TDP1 block: blocks human tyrosyl-DNA phosphodiesterase 1; hit rate 0.28% among 350,000; recombinant TDP1, AlphaScreen DNA substrate cleavage; Q9NUW8; Potency, µM (doses to about 130 µM), for inactives: at the top dose activity change, negative = inhibition, most hits filed as inhibitors; further: on the % scale 0 is the no-effect control and ±100 the full control effect; nearly all actives have a fitted effect of over 40% in size
Target sequence (Q9NUW8 whole entry, looked up): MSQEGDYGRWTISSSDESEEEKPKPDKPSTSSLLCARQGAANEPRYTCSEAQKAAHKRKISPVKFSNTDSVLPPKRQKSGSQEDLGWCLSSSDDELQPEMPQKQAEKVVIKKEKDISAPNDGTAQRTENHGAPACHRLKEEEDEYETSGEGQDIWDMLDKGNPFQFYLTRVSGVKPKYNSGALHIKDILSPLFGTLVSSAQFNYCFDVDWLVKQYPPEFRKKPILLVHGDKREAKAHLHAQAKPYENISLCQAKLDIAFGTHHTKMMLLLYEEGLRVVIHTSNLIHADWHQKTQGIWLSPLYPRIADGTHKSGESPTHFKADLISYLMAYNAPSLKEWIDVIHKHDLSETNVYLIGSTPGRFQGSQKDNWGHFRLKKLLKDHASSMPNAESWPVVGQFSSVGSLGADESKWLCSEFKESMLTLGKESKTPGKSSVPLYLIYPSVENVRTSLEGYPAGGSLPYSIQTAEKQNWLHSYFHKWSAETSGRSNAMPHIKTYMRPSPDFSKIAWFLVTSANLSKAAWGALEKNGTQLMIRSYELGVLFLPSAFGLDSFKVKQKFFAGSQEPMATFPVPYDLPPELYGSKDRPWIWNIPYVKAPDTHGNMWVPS
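Enzyme-compound mixtures sat 15 min at room temperature, followed by a 5 min reaction with 15 nM final substrate and 10 min with AlphaScreen beads. Recombinant human Tdp1 was used at 1 nM final.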
DT40 TDP1 CPT: DT40-hTDP1 cell growth loss with CPT; AID 686979; hit rate 12% among 420,000; chicken DT40 Tdp1-/-;hTDP1 cells + 20 nM CPT, ATP luminescence, 48 h; Potency, µM (series often up to 46.2 µM), inactives show at the highest dose activity change, negative = growth inhibition, hits mostly inhibitors; further: on the % scale 0 is the no-effect control and ±100 the full control effect; nearly all actives have a fitted effect of over 55% in size
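Chicken DT40 Tdp1-/- cells stably complemented with human TDP1 were seeded at 400 cells/well in medium containing 20 nM camptothecin, exposed to pin-transferred compounds, and grown at 37 °C for at least 48 hr. Viability was read as ATP luminescence.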
* marks the source's active call; other numbers are inactive results; ? = inconclusive; / = not tested or not shown; [ ] = dose if it differs, or a comment. Sampled rows, rich in hits. Any-hit rate of the full collection: about 17%. Unless noted, the call rests on the fitted dose curve; in most records, active means well fitted curve in the direction sought with a large enough effect; inconclusive means small, poorly fitted or top-dose-only effect, or another doubt; inactive means no such curve, though single readings can be large; an effect the other way counts as inactive or inconclusive. Potency means the concentration at half of the fitted maximal effect.

SMILES	ClpP mod	DT40 TDP1 no CPT	TDP1 block	DT40 TDP1 CPT
CC1=CC(C)(C)N(S(=O)(=O)c2ccc(C)cc2)c2ccccc21	0%	18µM*	4%	12µM*
O=C(/C=C/c1ccc(-c2ccccc2[N+](=O)[O-])o1)c1ccc(Br)cc1	2%	16µM*	5%	?
CC(=O)SCC(=O)N=c1sc2cc(F)ccc2n1C	?	21µM*	4%	?
COC(CNC(=O)c1ccc2c(c1)ncn2C1CCCCCC1)OC	0%	2%	/	0%
c1ccc(CCNc2nc(-c3ccccn3)nc3ccccc23)cc1	/	2.9µM*	11%	3.3µM*
Cc1cc(C)n(-c2ccc(C(=O)Nc3cccc(S(=O)(=O)N(C)C)c3)cc2)n1	2%	1.6µM*	2%	1.8µM*
CC(C)c1ccc(S(=O)(=O)c2nnn3c2nc(N2CCCCC2)c2ccccc23)cc1	?	?	-1%	-26%
CCC(Sc1nc2ccsc2c(=O)n1Cc1ccc(C(=O)O)cc1)C(=O)Nc1ccc(C)c(Cl)c1 (configuration not stated)	1%	?	-13%	?
O=C(NC1CC1(c1ccccc1)c1ccccc1)c1ccccc1 (configuration not stated)	1%	-27%	/	-3%
CC(=O)c1ccc(OCc2cc(C(=O)N(C)C(C)c3ccon3)no2)cc1 (configuration not stated)	12%	18µM*	/	?
O=[N+]([O-])/C(C(=C(Cl)Cl)N1CCN(Cc2ccccc2)CC1)=C1\NCCN1Cc1ccc(Cl)nc1	/	15µM*	5%	?
Cc1cc(C)c2c(CC(=O)Nc3ccc(S(=O)(=O)N4CCCC(C)C4)cc3)coc2c1 (configuration not stated)	1%	23µM*	10%	?
O=[N+]([O-])c1cc([N+](=O)[O-])c(Oc2cc(Cl)ccc2Cl)cc1NC1CCCCCCC1	-3%	?	/	18µM*
CC(Oc1ccccc1)C(=O)N[C@@H]1C(=O)N2C(C(=O)O)C(C)(C)S[C@H]12 (some centres not stated)	0%	8%	/	-1%
CCOC(=O)[C@]12CCCC=C1N(Cc1ccccc1)C(=O)[C@H](CC(=O)N1CCN(C(=O)C3CC3)CC1)C2	3%	10%	/	2%
CCOC(=O)c1c(C)oc2ncnc(N3CCN(c4ccccc4OC)CC3)c12	-2%	16µM*	0%	?
O=C(COc1ccc(S(=O)(=O)N2CCCCC2)cc1)N1CCCCCC1	32µM*	-23%	0%	-13%
Cc1cc(C)n2nc(-c3ccc(Br)cc3)cc2n1	5%	?	/	0%
CC(C)(C)c1ccc(S(=O)(=O)N2CCN(C(=O)C3CCC3)CC2)cc1	-11%	18µM*	0%	8.2µM*
O=C(O)c1ccc(CN2C(=O)c3cccc4c([N+](=O)[O-])ccc(c34)C2=O)cc1	/	16µM*	/	15µM*
COC(=O)C/C=C/C(C)C(OC)c1ccccc1Br (configuration not stated)	/	/	4%[21 µM]	/
Cc1nn(-c2ccc(Cl)cn2)c2c1C(=O)CC(C)(C)C2Br (configuration not stated)	0%	?	/	?
O=C(C1=C[C@H](c2csc3ccccc23)C[C@H](OCc2ccc(CO)cc2)O1)N1CCN(Cc2ccc3c(c2)OCO3)CC1	0%	?	5%	16µM*
CC(C)C[C@@H](CSc1ccccc1)N1CCN(CCc2ccccc2)CCC1=O	-1%	21µM*	/	?
COC(=O)c1cccc(NC(=O)/C=C/c2ccc([N+](=O)[O-])cc2)c1	-2%	?	5%	-5%
SMILES	ClpP mod	DT40 TDP1 no CPT	TDP1 block	DT40 TDP1 CPT
Oc1ccc(Nc2nc(NCC3CCCO3)c3ccccc3n2)cc1 (configuration not stated)	-3%	16µM*	2%	23µM*
CCn1c(=O)n(CC)c2cc(N3CCCC3)c(NC(=O)c3cc(Cl)ccc3OC)cc21	-3%	21µM*	14%	16µM*
CC1=NN(Cc2ccccc2)C(=O)C1C(c1ccccc1)C(C#N)C#N (configuration not stated)	-1%	26µM*	5%	21µM*
FC(F)(F)c1ccc(NC(=S)NCc2ccccc2)cc1	/	?	-5%	15µM*
CCC(=O)c1ccc(OCC(O)Cn2nnc3ccccc32)cc1 (configuration not stated)	0%	-21%	2%	-8%
Cc1cc(C)c2cc(C#N)c(NCCNC(=O)c3cccnc3)nc2c1	4%	?	/	?
O=C(OCC(=O)N1CCc2ccccc21)c1c2c(nc3ccccc13)CCCC2	-6%	23µM*	0%	16µM*
CC(C)(C)C(=O)CSc1n[nH]c(-c2ccccc2)n1	-1%	?	/	-25%
COc1ccc(CCNC(=O)CSc2cn(CCNC(=O)c3c(F)cccc3F)c3ccccc23)cc1OC	-1%	?	6%	?
Cc1sc2ncnc(SCC(=O)N3CCOCC3)c2c1C	-9%	0%	0%	-5%
COCCN(C(=O)c1ccc2c(c1)S(=O)(=O)N=C1CCCCCN12)c1c(N)n(CC(C)C)c(=O)[nH]c1=O	1%	20%	/	2%
O=C(Cc1ccccc1)Nc1ccc(C(=O)NCC2COc3ccccc3O2)cc1 (configuration not stated)	-2%	?	8%	9%
COCCNC(=O)NC(=O)CN1C(=O)NC(Cc2c[nH]c3ccccc23)C1=O (configuration not stated)	-4%	-8%	5%[0.0935 µM]	10%
CCn1c(-c2ccccc2)c(C(=O)CCl)c2ccccc21	0%	2.6µM*	2%	3.7µM*
COC(=O)C1=C(C)NC2=C(C(=O)CCC2)C1c1coc2ccccc2c1=O (configuration not stated)	-2%	-23%	5%	1%
COc1ccc(F)cc1S(=O)(=O)Nc1cccc(-c2ccc(N3CCCCCC3)nn2)c1	-4%	?	4%	?
COc1c(C)c2c(c(O)c1C/C=C(\C)CCC(=O)OCCN1CCOCC1)C(=O)OC2	/	0.17µM*	/	0.13µM*
O=C(Nc1cccnc1)c1ccc(COc2cc(Cl)ccc2Cl)o1	-3%	18µM*	0%	?
O=C(COc1ccccc1C(=O)Nc1ccccc1)Nc1ccc(-c2ccccc2)cc1	?	11µM*	/	?
CC1CCC(C(C)(C)O)CC2=C1CCC2C (configuration not stated)	/	18%	15%[56.1 µM]	2%

Source: PubChem BioAssay (National Center for Advancing Translational Sciences (NCATS))
